The campaign covered roughly 370,000 compounds. About 2,800 (0.76%) were called active. The sample holds actives, similar compounds and a random draw of the others, so the mix is not that of the screen. Cut-off read from the data, not from the text of the source: active = inhibition above about 21%; inactive = the rest.

The target in this assay is E3 ubiquitin-protein ligase UHRF1 (Homo sapiens) (UniProt Q96T88). Description: blockers of UHRF1 binding to methyl-oligo – biochemical, TR-FRET, human UHRF1, single concentration, counter-screen for MBD2 inhibitor project, primary screen (AID 687016).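 Note: UHRF1 SRA domain binding a hemimethylated CpG hairpin DNA probe; 0% = median of test compound wells and 100% = reference inhibitor.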 To be noted: UHRF1 binding to methylated oligo, at 4.4 µM, hits give high values.
Sequence of E3 ubiquitin-protein ligase UHRF1 (Homo sapiens) (Q96T88 whole entry, looked up, the tested form may be a part): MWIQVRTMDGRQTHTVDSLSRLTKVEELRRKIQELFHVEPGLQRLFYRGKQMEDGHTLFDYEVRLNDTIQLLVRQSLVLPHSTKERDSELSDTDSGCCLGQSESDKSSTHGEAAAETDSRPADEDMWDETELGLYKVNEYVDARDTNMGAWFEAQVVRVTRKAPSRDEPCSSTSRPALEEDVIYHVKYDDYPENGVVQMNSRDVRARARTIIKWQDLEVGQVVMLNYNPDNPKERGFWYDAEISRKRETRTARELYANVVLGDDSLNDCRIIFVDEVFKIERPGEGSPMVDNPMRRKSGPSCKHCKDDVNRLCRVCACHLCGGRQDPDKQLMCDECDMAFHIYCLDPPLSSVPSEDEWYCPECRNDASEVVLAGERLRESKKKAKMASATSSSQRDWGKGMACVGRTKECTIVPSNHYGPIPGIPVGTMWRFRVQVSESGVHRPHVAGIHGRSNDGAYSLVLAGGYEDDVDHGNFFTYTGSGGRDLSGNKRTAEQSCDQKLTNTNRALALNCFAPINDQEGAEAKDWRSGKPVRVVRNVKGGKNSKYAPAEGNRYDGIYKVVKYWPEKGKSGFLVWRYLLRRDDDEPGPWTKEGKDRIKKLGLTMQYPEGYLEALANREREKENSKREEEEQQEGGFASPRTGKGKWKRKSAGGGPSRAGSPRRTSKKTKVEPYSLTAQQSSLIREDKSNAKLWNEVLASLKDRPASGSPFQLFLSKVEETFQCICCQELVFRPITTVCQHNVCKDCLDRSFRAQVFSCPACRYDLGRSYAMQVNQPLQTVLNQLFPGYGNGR
With `O=C1NC(=O)N(Cc2ccco2)C(=O)/C1=C\c1ccc(-c2ccc(F)cc2)o1`, the inhibition was 81.8% (active).

As to `Cc1ccccc1CCC[C@@H](CC1CCCCC1)CN(C)C(=O)Oc1ccccc1`, the inhibition is -0.75% (inactive).

As to `Cn1cc(C(=O)OCC(=O)N2CCCC2)c2ccccc21`, the inhibition is 73.7% (active).

For the compound `CO[C@H]([C@H](C)/C=C/N(C)C=O)[C@@H](C)C(=O)CC[C@H](C)[C@H](O)[C@H](C)[C@H]1OC(=O)/C=C/C(C)=C/[C@H](O)[C@H](OC)C[C@@H]2C=CC[C@@H](C[C@H](OC)[C@@]3(CO3)[C@@H](OC)C[C@@H](OC)[C@@H]1C)O2`, the inhibition was -2.95% (inactive).

`O=C1C2CCN(CC2)C1(CO)CO`: the inhibition was 0.15% (inactive).

Regarding `CN(C)CCCN=Cc1c(O)n(Cc2ccco2)c(=O)[nH]c1=O`, the inhibition is 0.23% (inactive).

`CC(C)c1ccc(OCC(=O)N2CCCN(C)CC2)cc1`: the inhibition was -1.28% (inactive).

Regarding `CC(=O)Nc1ccccc1C(=O)OCC(=O)c1cccc2ccccc12`, the inhibition is 0.36% (inactive).

Regarding `Cc1ccnc(-n2c(C)cc(/C=C3\C(=O)NC(=S)N(C)C3=O)c2C)c1`, the inhibition was 1.95% (inactive).

Take `O=c1c2ccccc2nc(-c2ccc(Cl)cc2Cl)n1-c1ccncc1`: the inhibition is -0.96% (inactive).

As to `CC(C)CN1CCN(Cc2ccccc2C(F)(F)F)CC1CCO` (stereo not given), the inhibition is -2.88% (inactive).

Consider `S=C(NCCc1ccccc1)N1Cc2cc(N3CCOCC3)ccc2-n2nncc2C1`, for which the inhibition is -3.2% (inactive).

For the compound `Cc1cc(/C=C2/C(=O)NC(=O)N(Cc3ccco3)C2=O)c(C)n1-c1ccc(C(=O)O)cc1`, the inhibition was 78.5% (active).

For the compound `CCOC(=O)[C@]12Cc3ccccc3[C@H]1N(C1CCCCC1)C(=O)c1cc(OC)ccc12`, the inhibition was -1.33% (inactive).

In the case of `CC(=CCOc1ccc2ccc(=O)oc2c1)C1=CC(=O)C(C)(C)O1`, the inhibition was 0.79% (inactive).

As to `COP(=O)(Sc1ccccc1)C(Cc1ccccc1)NC(=O)OCc1ccccc1` (stereo not given), the inhibition is -3.61% (inactive).

`Cc1cc(C=C2C(=O)NC(=O)NC2=O)c(C)n1-c1ccncc1`: the inhibition was -7.92% (inactive).

In the case of `NC(=O)Cn1cc(C(=O)c2ccccc2F)c2ccccc21`, the inhibition was -1.97% (inactive).

For `COc1ccc(N2C(=O)/C(=C/c3ccco3)C(=O)NC2=S)cc1`, the inhibition was 68.7% (active).

For the compound `CCOC(=O)C(O)(c1ccc(N=Cc2ccccc2O)c(C)c1)C(F)(F)F` (stereo not given), the inhibition was -1.83% (inactive).

Values taken from PubChem BioAssay AID687016 (The Scripps Research Institute Molecular Screening Center, 2013).
